Assay [1] is described as follows: CEETOX_H295R_11DCORT: CeeTox H295R High-throughput Steroidogenesis Assay for 11-Deoxycortisol (11DCORT) (AID 2283432). The following applies: actives raise or lower the signal. The essentials:
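H295R cells; 10 uM forskolin prestim 48 h; compound in 0.1% DMSO 48 h; media extracted with MTBE; 11-deoxycortisol by LC-MS/MS, 7-point standard curve; gain/loss vs DMSO baseline; viability by MTT in same wells.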

The nature of assay [2]: CEETOX_H295R_OHPREG: CeeTox H295R High-throughput Steroidogenesis Assay for OH-Pregnenolone (OHPREG) (AID 2283434). Conditions: actives raise or lower the signal. Put shortly: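 Hormone levels in spent medium were measured by tandem mass spectrometry following liquid-liquid extraction. Cells (H295R) had been forskolin-stimulated (10 uM, 48 h) before a 48 h chemical exposure at 0.1% DMSO, with activity fitted in both directions against DMSO.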

Assay [3] can be described thus: CEETOX_H295R_OHPROG: CeeTox H295R High-throughput Steroidogenesis Assay for OH-Progesterone (OHPROG) (AID 2283435).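 As to AC50: human adrenal H295R cells primed 48 h with 10 µM forskolin; 17alpha-hydroxyprogesterone secreted into medium measured by HPLC-MS/MS.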 Conditions: actives raise or lower the signal. The essentials: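 Secreted 17alpha-hydroxyprogesterone is read by tandem MS from media of forskolin-primed H295R cells dosed with chemical for 48 h. Activity is fitted in both directions against DMSO baseline; cytotoxic concentrations are re-tested diluted.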

Assay [4] in a line: CEETOX_H295R_ANDR: CeeTox H295R High-throughput Steroidogenesis Assay for Androstenedione (ANDR) (AID 2283436). Conditions: actives raise or lower the signal. How it is done: CEETOX_H295R is a cell-based, multiplexed-readout assay that uses H295R, a human adrenal gland cell line, with measurements taken at 48 hours after chemical dosing in a 96-well plate.CEETOX_H295R_ANDR is one of 23 assay component(s) measured or calculated from the CEETOX_H295R assay. It is designed to make measurements of hormone induction, a form of inducible reporter, as detected with absorbance signals by HPLC-MS-MS technology.Data from the assay component CEETOX_H295R_ANDR was analyzed into 1 assay endpoint. This assay endpoint, CEETOX_H295R_ANDR, was analyzed with bidirectional fitting relative to DMSO as the negative control and baseline of activity. […] To generalize the intended target to other relatable targets, this assay endpoint is annotated to the steroid hormone intended target family, where the subfamily is androgens.
Cell culture and media preparation procedures were conducted in accordance with OECD Test No. 456 guidelines, with minor modifications. H295R cells (ATCC CRL-2128) were expanded for 5 passages and frozen in batches in liquid nitrogen. Prior to the steroidogenesis assay, H295R cells were thawed and passed at least 4 times. The maximum passage was 10. Cells were maintained in a 1:1 mixture of DMEM/F12 supplemented with 5ml/L ITS+ Premix (BD Bioscience) and 12.5 ml/L Nu-Serum (BD Bioscience). After seeding cells into 96-well plates at 50-60% confluency, cells were allowed to adhere overnight. […] Test chemicals were incubated for 48 hours, then the medium was removed and split into 2 vials containing approximately 75uL each, and stored at -80 C prior to hormone analysis. For steroid quantification, media samples were shipped to OpAns, LLC (Durham, NC) on dry ice, and samples were thawed to room temperature prior to liquid-liquid extraction. Steroid hormones were extracted from media samples using methyl tertbutyl ether (MTBE). An extra derivatization with dansyl chloride was included for estrogen (estrone and estradiol) detection only. Steroid hormones were separated by HPLC, eluted using a reverse phase C18 gradient with electrospray positive ionization, followed by quantification by tandem mass spectrometry (MS/MS). Data were acquired on a MassHunter Workstation Acquisition version B03.01 (Agilent Technologies, Inc.) and processed using MassHunter Quantitative Analysis for QQQ. Accuracy was determined for each hormone analyte from 3 standards to determine upper and lower limits of quantification (ULOQ and LLOQ, respectively) using a 7-point standard curve. Precision and accuracy of the extraction and quantification methods were calculated as the percent relative standard deviation (%RSD) of the spiked standards and percent spiked standard recovered, respectively. […] Test medium was removed following chemical exposure, and cell viability was evaluated in the same wells by MTT. MTT procedures were as follows: after removal of test medium, 500 uL of 0.5 mg/ml of 3-[4,5-dimethylthiazol-2-y]2,5-diphenyltetrazoliumbromide solution was added to the cells. Following a 4-hour incubation at 37 C and 5% CO2 to allow formazan-crystal formation, the MTT solution was removed and blue formazan salt crystals were solubilized using 500uL anhydrous isopropanol with shaking for 20 minutes. Absorbance was read at 570 and 650nm using a Packard Fusion microplate reader. Background correction of absorbance units was used to determine percent change relative to controls. […] When a test chemical reduced cell viability to 20% - 70%, the test chemical was diluted 10-fold and re-evaluated, but if cell viability was <20%, then the test chemical was diluted 100-fold and re-evaluated. Test chemical dilutions were made until cell viability was >/=70%. MTT assays were also conducted for duplicates of all concentrations of chemicals tested in concentration-response studies.

Assay [5] in a line: CEETOX_H295R_CORTIC: CeeTox H295R High-throughput Steroidogenesis Assay for Corticosterone (CORTIC) (AID 2283437).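 Also: corticosterone secreted into medium quantified by mass spectrometry.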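 As to AC50: human H295R adrenal cells prestimulated with forskolin before chemical exposure.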 Conditions: actives raise or lower the signal. Put shortly:
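Corticosterone secreted into medium is measured by reverse-phase HPLC with tandem MS following liquid-liquid extraction. Cells are forskolin-stimulated (10 uM, 48 h) before 48 h test exposure; activity fitted in both directions against DMSO.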

Assay [6] is described as follows: CEETOX_H295R_CORTISOL: CeeTox H295R High-throughput Steroidogenesis Assay for Cortisol (AID 2283438).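 Also: cortisol secreted into medium quantified by LC-MS/MS.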 Conditions: actives raise or lower the signal. The essentials:
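Human adrenocortical H295R cells (passage ≤10) received test chemicals for 48 h after forskolin priming. Secreted cortisol was measured by LC-MS/MS.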

Assay [7] can be described thus: CEETOX_H295R_DOC: CeeTox H295R High-throughput Steroidogenesis Assay for DOC (AID 2283439). Conditions: actives raise or lower the signal. The essentials: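 Secreted DOC was quantified from H295R media by HPLC-MS/MS after 48 h chemical exposure following 48 h forskolin (10 uM) prestimulation. Values were fitted in both directions relative to DMSO, the negative control and baseline.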

Assay [8] is described as follows: CEETOX_H295R_ESTRADIOL: CeeTox H295R High-throughput Steroidogenesis Assay for Estradiol (AID 2283440).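 Also: estradiol secreted into medium quantified by LC-MS/MS after dansyl derivatisation.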 The following applies: actives raise or lower the signal. The essentials:
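H295R, 48 h forskolin (10 uM) prestim → 48 h compound, 0.1% DMSO final. Estradiol in medium: MTBE extraction, dansyl chloride derivatization, LC-MS/MS. Fit bidirectional vs DMSO baseline; MTT viability in same wells.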

In assay [9] the target is Peroxisome proliferator-activated receptor gamma (Homo sapiens) (UniProt P37231). The experiment in a line: OT_PPARg_PPARgSRC1_1440: Odyssey Thera (OT) 24-hour Protein-Complementation Assay for Peroxisome Proliferator-activated Receptor Gamma/ SRC-1 Co-activator (AID 2283388; active = hit-call score of the fitted dose curve at least 0.9, where 1 is the maximum;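 also: nuclear to cytoplasmic ratio of reconstituted Venus YFP fluorescence in fixed imaged cells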). Put shortly:
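Readout: nuclear-to-cytoplasmic 488 nm fluorescence ratio, ≥350 cells per image, 8 images per well, after 24 h compound exposure of HEK293T expressing PPARg/SRC-1 split-YFP fusions. Activity fitted in positive direction against DMSO.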

Assay [10] has the same target. The experiment in a line: OT_PPARg_PPARgSRC1_0480: Odyssey Thera (OT) 8-hour Protein-Complementation Assay for Peroxisome Proliferator-activated Receptor Gamma / SRC-1 Co-activator (AID 2283387; active = hit-call score of the fitted dose curve at least 0.9, where 1 is the maximum;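 also: nuclear to cytoplasmic split Venus YFP fluorescence ratio reporting PPARg SRC-1 interaction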). Put shortly: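 Read-out: 488 nm N/C fluorescence ratio from complemented Venus YFP fragments, ≥350 cells per image, gain-of-signal fitted against DMSO baseline. Fusions of PPARg/SRC-1 with IFP1/IFP2 expressed transiently in HEK293T; compounds applied 8 h.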

Records with an inconclusive call do not appear. Activity calls are given as the source filed them. The calls were made as follows, unless noted: active = hit-call score of the fitted dose curve at least 0.9, where 1 is the maximum; inactive = score below 0.9.

By AC50 is commonly meant the midpoint of the concentration-response curve, whichever way the signal moves.

Peroxisome proliferator-activated receptor gamma (Homo sapiens), sequence (P37231 whole entry, looked up, the tested form may be a part): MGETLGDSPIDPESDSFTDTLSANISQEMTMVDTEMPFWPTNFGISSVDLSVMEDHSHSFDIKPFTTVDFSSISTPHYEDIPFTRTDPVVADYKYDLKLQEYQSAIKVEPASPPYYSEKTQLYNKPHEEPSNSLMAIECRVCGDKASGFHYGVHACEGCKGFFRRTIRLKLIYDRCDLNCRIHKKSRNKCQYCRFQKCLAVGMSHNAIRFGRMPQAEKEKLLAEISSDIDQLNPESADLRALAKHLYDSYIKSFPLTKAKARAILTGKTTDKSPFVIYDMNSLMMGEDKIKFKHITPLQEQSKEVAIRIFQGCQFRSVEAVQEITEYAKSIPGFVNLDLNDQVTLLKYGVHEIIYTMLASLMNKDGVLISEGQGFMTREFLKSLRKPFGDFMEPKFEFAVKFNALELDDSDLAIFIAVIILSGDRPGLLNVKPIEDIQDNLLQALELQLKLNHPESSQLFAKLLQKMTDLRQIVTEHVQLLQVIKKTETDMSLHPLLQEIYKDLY

For `CCCCCc1ccc(O)cc1`, the outcome in [1], in [2], in assay [3], in [6], in assay [7] and in [8] was inactive. Besides, the AC50 in assay [4] was 50 µM (active); in assay [5], 21.9 µM (active).
Regarding `COc1cc([N+](=O)[O-])ccc1N`, the call in assay [9], in [1], in assay [2], in assay [4], in assay [5] and in [6] was inactive. The compound was called inactive in [8]. The half-maximal activity concentration (AC50) was 15.1 µM (active) in [3] and 23.8 µM (active) in assay [7].
In the case of `Oc1cc2ccccc2cc1O`, the result in [1], in assay [2], in assay [3], in assay [4], in assay [5] and in [6] was inactive. The result in [7] and in assay [8] was inactive.
Take `C[C@]12CC[C@@H]3c4ccc(O)cc4CC[C@H]3[C@@H]1C[C@@H](O)[C@@H]2O`: the call in assay [10], in assay [9], in [1], in [3], in assay [5] and in assay [6] was inactive. Also, the values for the AC50 in assay [2] and in assay [7] were 31.8 µM (active) and 25.8 µM (active), respectively.
`CC(C)(C)c1ccc(O)c(O)c1`: the call in assay [1], in [2], in [3], in assay [5] and in assay [7] was inactive. Besides, in assay [6], the AC50 was 50 µM (active).
For `N=C(N)c1ccc(OCCCCCOc2ccc(C(=N)N)cc2)cc1`, the call in assay [10] and in assay [9] was inactive.
As to `CC(O)COc1ccccc1` (stereo unspecified), the result in assay [10] and in [9] was inactive.
On to `c1cc[nH]c1`, for which the call in [1], in [2], in assay [3], in assay [4], in assay [5] and in assay [6] was inactive. In addition, the compound was called inactive in [7].
Turning to `c1cnc2c(c1)ccc1cccnc12`, the compound was called inactive in assay [10] and in assay [9].
`CC(C)CCOCCC(C)C`: the compound was called inactive in assay [1], in [2], in assay [3], in assay [4], in assay [5] and in assay [6]. The compound was called inactive in [7] and in assay [8].
As to `Clc1ccc(Nc2nnc(Cc3ccncc3)c3ccccc23)cc1`, the call in assay [1], in [2], in assay [3] and in assay [7] was inactive. The AC50 is 2.38 µM (active) in assay [5], 3.2 µM (active) in [6] and 2.39 µM (active) in assay [8].
On to `Cc1cccc2c1ccc1ccccc12`, for which the compound was called inactive in [1], in [2], in [3], in assay [4], in assay [5] and in assay [6]. Also, the compound was classed as inactive in assay [7] and in assay [8].
For the compound `COc1cccc(O)c1`, the outcome in [1], in [2], in assay [3], in assay [5], in assay [6] and in [7] was inactive.

These data come from PubChem BioAssay (EPA / NIEHS).
